Screening data (PubChem)
TMEM16A act: activates or potentiates the mouse TMEM16A chloride channel | HEK293 TMEM16A/YFP-H148Q/I152L, iodide quench fluorescence; active compounds read low | B-score at 10 µM | 340,000 tested, 0.3% active | AID 623877;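 active = fluorescence-ratio B-score plate-corrected deviation score at least 3 library SD below zero, with starting fluorescence score within 5 deviations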;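 note: channel opened by trigger with iodide after compound preincubation; score built on the fluorescence ratio of max minus min over baseline; more negative score means more quench and so TMEM16A activation or potentiation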
Target sequence (Q8BHY3 whole entry, looked up): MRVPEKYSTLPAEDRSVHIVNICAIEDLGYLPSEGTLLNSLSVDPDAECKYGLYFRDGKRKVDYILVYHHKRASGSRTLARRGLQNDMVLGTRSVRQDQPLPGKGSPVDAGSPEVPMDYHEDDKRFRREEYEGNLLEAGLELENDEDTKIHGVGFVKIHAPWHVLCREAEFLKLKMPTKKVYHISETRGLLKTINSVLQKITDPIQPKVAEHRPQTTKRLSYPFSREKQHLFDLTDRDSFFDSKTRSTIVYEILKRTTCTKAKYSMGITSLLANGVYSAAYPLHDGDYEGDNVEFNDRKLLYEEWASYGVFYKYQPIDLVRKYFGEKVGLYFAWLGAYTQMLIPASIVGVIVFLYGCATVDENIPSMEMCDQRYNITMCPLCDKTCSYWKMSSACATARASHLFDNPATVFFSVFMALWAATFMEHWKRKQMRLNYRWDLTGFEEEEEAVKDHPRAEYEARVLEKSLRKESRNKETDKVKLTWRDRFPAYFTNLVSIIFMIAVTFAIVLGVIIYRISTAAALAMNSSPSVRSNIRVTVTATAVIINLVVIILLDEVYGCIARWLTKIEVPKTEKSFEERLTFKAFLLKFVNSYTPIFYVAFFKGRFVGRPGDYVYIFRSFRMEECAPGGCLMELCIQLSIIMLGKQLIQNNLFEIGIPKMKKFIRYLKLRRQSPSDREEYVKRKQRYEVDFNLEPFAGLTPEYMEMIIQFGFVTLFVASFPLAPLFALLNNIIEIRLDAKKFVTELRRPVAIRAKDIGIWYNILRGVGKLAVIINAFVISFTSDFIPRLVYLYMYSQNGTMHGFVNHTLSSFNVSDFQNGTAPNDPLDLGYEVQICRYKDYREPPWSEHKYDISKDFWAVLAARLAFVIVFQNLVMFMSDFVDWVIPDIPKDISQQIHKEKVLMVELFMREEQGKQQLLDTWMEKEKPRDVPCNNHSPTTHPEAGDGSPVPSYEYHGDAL
CHT block: inhibits the human high affinity choline transporter. CHT-expressing cells, membrane potential dye, choline response; active compounds read low. B-score at 10 µM. 310,000 tested, 0.86% active;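 active = B-score over 3 SD under the library average, and starting fluorescence ratio not unusually high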;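 note: choline stimulus applied at its EC90 after an EC20 pre-addition; B-score computed on integrated fluorescence ratio after choline addition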
TMEM16A inh: mouse TMEM16A channel inhibition, primary screen | normalized B-score (activity score, 25-100; higher = stronger inhibition) at 10 µM | HEK293 TMEM16A/YFP iodide influx fluorescence, ionomycin | 310,000 tested, 1.2% active | Q8BHY3 | AID 588511;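 active = ratio plate-corrected score three or more library SD toward inhibition, starting fluorescence score within five deviations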;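 note: score derived from kinetic fluorescence span divided by baseline fluorescence per well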
CHT PAM: allosteric activators of human choline transporter CHT; Q9GZV3; CHT-expressing cells, membrane potential dye, choline EC20; active compounds read high; LV-AA mutant CHT in HEK293 cells; B-score at 10 µM; 310,000 tested, 0.49% active; AID 488977;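 active = initial fluorescence not abnormally high and integrated response B-score, plate-corrected, over 3 SD above library mean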
CHT inh conf: human CHT inhibition, confirmatory screen. shares compounds with CHT block. CHT-expressing cells, choline membrane potential dye; LV-to-AA substituted CHT, HEK293 cells. CHT activity remaining % of control (active compounds read low), % at 10 µM. 2,400 tested, 70% active. AID 493221;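 active = choline transporter activity left, mean of duplicates at 10 µM, below buffer-only control mean minus 3 SD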;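 note: depolarization triggered by choline at its EC90 following an EC20 pre-addition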
HEK293 CHT ctr: CHT inhibitor counter-screen hit in parental HEK293 cells | AID 493222 | membrane potential dye, choline response; active = decrease or increase beyond buffer ±3SD | shares compounds with CHT block | membrane potential ratio readout (active if shifted either direction beyond buffer ±3SD; no single direction) at 10 µM | 2,400 tested, 4% active;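 note: parental cells lack the transporter so any hit is non-specific; ratio is peak minus trough fluorescence over baseline after EC90 choline challenge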
Hits are given with their value. Most compounds without a hit are left out; they make up all but 2.4% or so of the library.

What do the screens show for `Cc1sc(NC(=O)c2ccco2)nc1-c1ccccc1`?
TMEM16A act: inactive; CHT block: -9.22; TMEM16A inh: inactive; CHT PAM: inactive; CHT inh conf: 53.2%; HEK293 CHT ctr: inactive

How did CC1=C(C(=O)Nc2cccc(C(=O)NC3CCCCC3C)c2)SCCO1 (stereo not given) do in these assays?
TMEM16A act: inactive; CHT block: inactive; TMEM16A inh: inactive; CHT PAM: inactive; CHT inh conf: 46.4%; HEK293 CHT ctr: inactive

Results for O=C1ON=C(c2ccccc2)/C1=C/c1ccc(O)c(O)c1 ?
TMEM16A act: inactive; CHT block: -6.83; TMEM16A inh: inactive; CHT PAM: inactive; CHT inh conf: 32.6%; HEK293 CHT ctr: inactive

Results for CCOCCCN(C)C1CCN(C(=O)c2oc3ccccc3c2NC(=O)c2cccc([N+](=O)[O-])c2)CC1 ?
TMEM16A act: inactive; CHT block: -6.3; TMEM16A inh: inactive; CHT PAM: inactive; CHT inh conf: 38%; HEK293 CHT ctr: 4.3

What do the screens show for `CCCOc1ccc(C(=O)NC(=S)NNC(=O)c2c(-c3ccccc3)noc2C)cc1`?
TMEM16A act: inactive; CHT block: -11.9; TMEM16A inh: 100; CHT PAM: inactive; CHT inh conf: 56.3%; HEK293 CHT ctr: inactive

What do the screens show for `Cn1c(/C=C/c2ccc(Cl)cc2)c([N+](=O)[O-])c(=O)n(C)c1=O`?
TMEM16A act: inactive; CHT block: inactive; TMEM16A inh: inactive; CHT PAM: inactive

Results for Cc1n[nH]c(C)c1Sc1ccccc1N=Cc1cc(Cl)cc([N+](=O)[O-])c1O ?
TMEM16A act: inactive; CHT block: -7.9; TMEM16A inh: inactive; CHT PAM: inactive; CHT inh conf: 36.2%; HEK293 CHT ctr: inactive

Results for Cc1cc(NCCCn2ccnc2)n2ncc(-c3ccccc3)c2n1 ?
TMEM16A act: inactive; CHT block: inactive; TMEM16A inh: inactive; CHT PAM: inactive

What do the screens show for `CCCCCCCCCCCC1=C(O)C(=O)C=C(O)C1=O`?
TMEM16A act: inactive; CHT block: inactive; TMEM16A inh: inactive; CHT PAM: inactive

What do the screens show for `O=C(Oc1cccc(-n2cnnn2)c1)c1ccccc1`?
TMEM16A act: inactive; CHT block: inactive; TMEM16A inh: inactive; CHT PAM: inactive

How did Cc1nc(N)sc1-c1csc(N(C)c2ccc(O)cc2)n1 do in these assays?
TMEM16A act: inactive; CHT block: inactive; TMEM16A inh: inactive; CHT PAM: inactive

What do the screens show for `O=C(COC(=O)CCCSc1nc2ccccc2[nH]1)NC(=O)NC1CCCC1`?
TMEM16A act: inactive; CHT block: -7.3; TMEM16A inh: inactive; CHT PAM: inactive; CHT inh conf: 62%; HEK293 CHT ctr: inactive

How did CCCCn1nc2cc(C(=O)NC3CCc4ccccc43)ccc2c1OCC (stereo not given) do in these assays?
TMEM16A act: inactive; CHT block: -5.5; TMEM16A inh: inactive; CHT PAM: inactive; CHT inh conf: 34%; HEK293 CHT ctr: inactive

How did O=CC1=C(c2ccccc2)Oc2ccccc2O1 do in these assays?
TMEM16A act: inactive; CHT block: inactive; TMEM16A inh: inactive; CHT PAM: inactive; CHT inh conf: inactive; HEK293 CHT ctr: inactive

Results for CCCSCCCNC(=O)CC1Oc2ccccc2NC1=O (stereo not given) ?
TMEM16A act: inactive; CHT block: inactive; TMEM16A inh: inactive; CHT PAM: inactive

Results for CCOC(=O)c1cc2c(s1)-c1c(C)cccc1OC2 ?
TMEM16A act: inactive; CHT block: -6.79; TMEM16A inh: inactive; CHT PAM: inactive; CHT inh conf: 67.8%; HEK293 CHT ctr: inactive

How did COCCn1c(SCC(=O)N2CCC(C)CC2)nc2c([nH]c3ccccc32)c1=O do in these assays?
TMEM16A act: inactive; CHT block: inactive; TMEM16A inh: inactive; CHT PAM: inactive

Results for COc1ccc(OC)c2sc(NC(=O)c3ccc(S(=O)(=O)N4CCOCC4)cc3)nc12 ?
TMEM16A act: inactive; CHT block: inactive; TMEM16A inh: inactive; CHT PAM: inactive

What do the screens show for `CCOC(=O)C1CCN(C(=O)CSCc2nc(-c3ccc(OCC)cc3)oc2C)CC1`?
TMEM16A act: inactive; CHT block: -7.6; TMEM16A inh: 100; CHT PAM: inactive; CHT inh conf: 69%; HEK293 CHT ctr: inactive

Results for CCC1(C)Cc2c(sc3nnn(CC(=O)Nc4ccccc4)c(=O)c23)CO1 (stereo not given) ?
TMEM16A act: inactive; CHT block: inactive; TMEM16A inh: inactive; CHT PAM: inactive; CHT inh conf: 57.9%; HEK293 CHT ctr: inactive

What do the screens show for `COc1ccc(OC)c(Nc2nc(NCCO)c3ccccc3n2)c1`?
TMEM16A act: inactive; CHT block: inactive; TMEM16A inh: inactive; CHT PAM: inactive

Results for Cc1ccc(-c2csc(NC(=O)c3cccc(C)c3)c2C(=O)O)cc1 ?
TMEM16A act: inactive; CHT block: -7.71; TMEM16A inh: inactive; CHT PAM: inactive; CHT inh conf: 42.6%; HEK293 CHT ctr: inactive

What do the screens show for `Cc1cc(C)cc(NC(=O)CCc2c(C)nn(-c3ccc(N4CCCCC4)nn3)c2C)c1`?
TMEM16A act: inactive; CHT block: inactive; TMEM16A inh: inactive; CHT PAM: inactive; CHT inh conf: inactive; HEK293 CHT ctr: inactive

What do the screens show for `O=S(=O)(c1cc(Cl)ccc1Cl)N1CCc2ccccc21`?
TMEM16A act: inactive; CHT block: inactive; TMEM16A inh: inactive; CHT PAM: inactive

How did CCC(=O)Nc1ccc(C(=O)NNC(=O)c2cccs2)cc1 do in these assays?
TMEM16A act: inactive; CHT block: inactive; TMEM16A inh: inactive; CHT PAM: inactive

Results for CCc1ccc(S(=O)(=O)c2n[nH]n3c2nc(=O)c2ccccc23)cc1 ?
TMEM16A act: inactive; CHT block: -4.94; TMEM16A inh: inactive; CHT PAM: inactive; CHT inh conf: 8.6%; HEK293 CHT ctr: inactive

What do the screens show for `CC1=C(C(=O)OC(C)C)C(c2ccc(Br)s2)NC(=O)N1C` (stereo not given)?
TMEM16A act: inactive; CHT block: -5.1; TMEM16A inh: inactive; CHT PAM: inactive; CHT inh conf: 58%; HEK293 CHT ctr: inactive

Results for CC(C)(C)NS(=O)(=O)c1ccc(N2C(=O)c3ccccc3C2=O)cc1 ?
TMEM16A act: inactive; CHT block: -7.5; TMEM16A inh: inactive; CHT PAM: inactive; CHT inh conf: 60.5%; HEK293 CHT ctr: inactive

How did O=C(Nc1ccccc1OC(F)F)c1cccc(S(=O)(=O)N2CCCC2)c1 do in these assays?
TMEM16A act: inactive; CHT block: -5.07; TMEM16A inh: inactive; CHT PAM: inactive; CHT inh conf: 55.6%; HEK293 CHT ctr: inactive

What do the screens show for `C=CCc1cc(C(=O)N2CCCCC2)ccc1O`?
TMEM16A act: inactive; CHT block: inactive; TMEM16A inh: inactive; CHT PAM: inactive

Results for Cc1n[nH]c(=O)n1-c1ccc(OC(F)(F)F)cc1 ?
TMEM16A act: inactive; CHT block: inactive; TMEM16A inh: inactive; CHT PAM: inactive
